For 16 molecules, Potency and outcome results are on record in PubChem BioAssay (Tox21).

Experiment [1] can be described thus: qHTS assay to identify small molecule antagonists of the retinoid acid receptor (RAR) signaling pathway - cell viability counter screen (AID 1159551). Note: nearly all actives have a fitted effect of over 35% in size. The procedure, abridged: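 ATP-based viability, C3RL4 cells, 6 h at 37 C with 1 uM final retinol co-added after compound; luminescence read 30 min post CellTiter-Glo, RT.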
Experiment [2] in a line: qHTS assay to identify small molecule antagonists of the retinoic acid receptor (RAR) signaling pathway (AID 1159552; note: nearly all actives have a fitted effect of over 50% in size; note: potency is the fitted concentration of half-maximal effect). The procedure, abridged: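 Antagonism of retinol-induced RARE reporter activity was measured in C3RL4 cells. Exposure to compounds and 1 uM final retinol lasted 6 hr at 37 C, with luminescence as endpoint.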
A general note: In qHTS, concentration-response curves come from the screen itself.

Experiment [3] is described as follows: qHTS assay to identify small molecule agonists of the retinoic acid receptor (RAR) signaling pathway (AID 1159553). Note: potency is the fitted concentration of half-maximal effect. The procedure, abridged: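 Quantitative high-throughput format: the Tox21 10K library was tested on C3RL4 RARE-luciferase cells for 6 hr at 37 C and 5% CO2, with luminescence measured after a 30 min room-temperature reagent step.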
Experiment [4] is described as follows: qHTS assay to identify small molecule antagonists of the estrogen related receptor (ERR) signaling pathway from Tox21 library - cell viability counter screen (AID 1224834). Note: nearly all actives have a fitted effect of over 30% in size. Note: potency is the fitted concentration of half-maximal effect. The procedure, abridged:
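Compounds in DMSO were pinned onto ERR cells that had been incubated for 6 h, and the plates were held at 37 C for 17.5 h. CellTiter-Fluor reagent was then added and fluorescence was measured after 30 min.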

The target of experiment [5] is Luciferin 4-monooxygenase (Photinus pyralis) (UniProt P08659). The experiment is described as follows: qHTS assay to identify small molecule inhibitors of firefly luciferase (AID 1224835). Note: nearly all actives have a fitted effect of over 25% in size. Note: potency is the fitted concentration of half-maximal effect. The procedure, abridged: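 Inhibition of purified Photinus luciferase is measured by luminescence. Substrate levels (D-luciferin, ATP) sit at their KM values. Each compound is tested in a concentration series.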

A short description of experiment [6]: qHTS assay to identify small molecule antagonists of the constitutive androstane receptor (CAR) signaling pathway - cell viability counter screen (AID 1224837). Note: nearly all actives have a fitted effect of over 45% in size. Note: potency is the fitted concentration of half-maximal effect. The procedure, abridged: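 Cells are seeded, rested 4 hr at 37 C/5% CO2, dosed with compound (15-point series) and 50 nM CITCO, incubated a further 23 hr, and then CellTiter-Fluor reagent is added before fluorescence is read. The line is HepG2 with stable hCAR and CYP2B6-2.2kb.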

Experiment [7] has as its target Nuclear receptor subfamily 1 group I member 3 (Homo sapiens) (UniProt Q14994). The experiment is described as follows: qHTS assay to identify small molecule antagonists of the constitutive androstane receptor (CAR) signaling pathway (AID 1224838).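 Note: HepG2 cells stably expressing hCAR with CYP2B6 luciferase reporter stimulated by CITCO; nearly all actives have a fitted effect of over 40% in size.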 Note: potency is the fitted concentration of half-maximal effect. The procedure, abridged:
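Luminescence from a CYP2B6-2.2kb promoter reporter in hCAR-expressing HepG2 cells reflects CAR signaling. Cells received compounds at 15 concentrations and 50 nM CITCO (final), then incubated 24 h at 37 C/5% CO2.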

Experiment [8] has the same target. The experiment is described as follows: qHTS assay to identify small molecule agonists of the constitutive androstane receptor (CAR) signaling pathway (AID 1224839). Note: nearly all actives have a fitted effect of over 15% in size. Note: potency is the fitted concentration of half-maximal effect. The procedure, abridged: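 Readout: firefly luciferase luminescence via ONE-Glo. System: HepG2 double-stable for hCAR and CYP2B6-2.2kb. Conditions: 15-point compound titration, PK11195 at 0.75 uM final, 24 h incubation.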

The target of experiment [9] is Thyrotropin receptor (Homo sapiens) (UniProt P16473). The experiment in a line: qHTS assay to identify small molecule agonists of the thyroid stimulating hormone receptor (TSHR) signaling pathway (AID 1224843; calls by dose curve; note: nearly all actives have a fitted effect of over 45% in size; note: potency is the fitted concentration of half-maximal effect). The procedure, abridged: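 Agonist activity read as cAMP rise via d2/cryptate HTRF competition, 1 h room-temperature detection, in HEK293 cells expressing TSHR. Fifteen-point titrations, each run in triplicate, with a 30 min room-temperature incubation beforehand.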

Experiment [10] is described as follows: qHTS assay to identify small molecule agonists of the constitutive androstane receptor (CAR) signaling pathway - cell viability counter screen (AID 1224836). Note: nearly all actives have a fitted effect of over 45% in size. Note: potency is the fitted concentration of half-maximal effect. The procedure, abridged:
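Double-stable HepG2 hepatoma cells (hCAR plus CYP2B6-2.2kb) are treated for 23 h at 37 C with test compounds in 15-point concentration series. PK11195 at 0.75 uM final is co-added. Cell viability is quantified by CellTiter-Fluor.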

Experiment [11] is described as follows: qHTS assay to identify small molecule antagonists of the estrogen related receptor signaling pathway with the pleiotropic PPARgamma coactivator (PGC) from Tox21 10K library - cell viability counter screen (AID 1224840; active = well fitted cell-killing curve with a large enough effect in the repeat runs, not every such curve was filed as active; note: nearly all actives have a fitted effect of over 40% in size; note: potency is the fitted concentration of half-maximal effect). The procedure, abridged:
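Cell viability is measured by CellTiter-Fluor fluorescence in PGC/ERR cells that receive compounds after a 6-hour attachment period and are then incubated 17.5 hours at 37 C.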

Experiment [12] in a line: qHTS assay to identify small molecule antagonists of the estrogen related receptor signaling pathway with the pleiotropic PPARgamma coactivator (PGC) from Tox21 10K library (AID 1224841; call rule not given here; note: actives are mostly falling curves and most rising ones were filed inactive; nearly all actives have a fitted effect of over 50% in size; note: potency is the fitted concentration of half-maximal effect). The procedure, abridged:
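Cells stably carrying the PGC/ERR reporter, seeded at 2,000 per well, received pin-transferred compounds 6 h post-plating. Exposure lasted 18 h at 37 C. Signal: One-Glo luminescence.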

Experiment [13] can be described thus: qHTS assay to identify small molecule agonists of the estrogen related receptor signaling pathway with the pleiotropic PPARgamma coactivator (PGC) from Tox21 10K library (AID 1224842). Note: nearly all actives have a fitted effect of over 15% in size. Note: potency is the fitted concentration of half-maximal effect. The procedure, abridged: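 Luminescence from One-Glo (30 min, room temperature) measured after PGC/ERR cells had 18 h at 37 C with pinned compound (23 nL in DMSO). Cells had been seeded at 2,000 per well and pre-incubated 6 h.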

Experiment [14] is described as follows: qHTS assay to identify small molecule antagonists of the estrogen related receptor (ERR) signaling pathway - cell viability counter screen (AID 1224818).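 Note: series mostly up to about 46 µM; viability measured after 17.5 h of compound exposure.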 The procedure, abridged: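 Quantitative high-throughput viability counter screen in ERR cells. Compounds (DMSO) incubated 17.5 h at 37 C; read-out was CellTiter-Fluor fluorescence.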
Experiment [15] can be described thus: qHTS assay to identify small molecule antagonists of the estrogen related receptor (ERR) signaling pathway (AID 1224819; note: series mostly up to about 46 µM; nearly all actives have a fitted effect of over 50% in size). The procedure, abridged: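 ERR reporter cell line (NTP) plated at 2,000 cells/well, settled 6 h at 37C/5% CO2, then exposed to LOPAC compounds for 18 h at 37C. One-Glo luciferase luminescence read after 30 min at room temperature.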
Experiment [16] can be described thus: qHTS assay to identify small molecule agonists of the estrogen related receptor (ERR) signaling pathway (AID 1224820). The procedure, abridged: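 After 6 h plating (2,000 cells/well) and 18 h compound treatment at 37 C, ERR cells were lysed with One-Glo and luminescence read after 30 min at room temperature.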
In experiment [17] the test system is estrogen-related receptor alpha (ERRalpha) with PGC-1alpha coactivator, human. The experiment is described as follows: qHTS assay to identify small molecule antagonists of the estrogen related receptor signaling pathway with the pleiotropic PPARgamma coactivator (PGC) (AID 1224821; calls by dose curve;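 note: series mostly up to about 46 µM; lower luminescence signal means antagonism of PGC/ERR signalling; nearly all actives have a fitted effect of over 50% in size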). The procedure, abridged: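 Luminescence from One-Glo luciferase reagent (30 min, room temperature) measured after 18 h compound treatment at 37 °C. Cells carry the PGC/ERR reporter and were seeded 6 h prior to dosing.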

Experiment [18] is described as follows: qHTS assay to identify small molecule antagonists of the estrogen related receptor signaling pathway with the pleiotropic PPARgamma coactivator (PGC) cell viability counter screen (AID 1224822; note: series mostly up to about 46 µM). The procedure, abridged:
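Cytotoxicity in the PGC/ERR cell line is assessed with CellTiter-Fluor, read as fluorescence intensity 30 min after reagent addition, following 17.5 h compound treatment at 37 C.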

Experiment [19] can be described thus: qHTS assay to identify small molecule agonists of the estrogen related receptor signaling pathway with the pleiotropic PPARgamma coactivator (PGC) (AID 1224823). The procedure, abridged: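 Luminescence from One-Glo reagent (30 min, room temperature) was read after 18 h compound treatment at 37 C of PGC/ERR cells plated 6 h beforehand; compounds delivered in DMSO by pin tool.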

The nature of experiment [20]: qHTS assay to identify small molecule agonists of the RXR signaling pathway - cell viability counter screen (AID 1159529). Note: nearly all actives have a fitted effect of over 50% in size. Note: potency is the fitted concentration of half-maximal effect. The procedure, abridged:
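Counter screen: CellTiter-Glo luminescence. Cells: RXR-alpha-UAS-bla HEK 293T. Medium: 2% charcoal-stripped FBS. Treatment: 16 h, 37 C. Reagent incubation: 30 min, RT.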

Results filed as inconclusive are left out. The source made the active and inactive calls. Unless noted, calls come from the whole dose curve; as a rule, active = well fitted curve in the direction sought with a large enough effect in the repeat runs; inconclusive = weak or mixed curves; inactive = no such curve, though single readings can be large; an effect the other way counts as inactive or inconclusive.

Chain of Thyrotropin receptor (Homo sapiens) (P16473 whole entry, looked up): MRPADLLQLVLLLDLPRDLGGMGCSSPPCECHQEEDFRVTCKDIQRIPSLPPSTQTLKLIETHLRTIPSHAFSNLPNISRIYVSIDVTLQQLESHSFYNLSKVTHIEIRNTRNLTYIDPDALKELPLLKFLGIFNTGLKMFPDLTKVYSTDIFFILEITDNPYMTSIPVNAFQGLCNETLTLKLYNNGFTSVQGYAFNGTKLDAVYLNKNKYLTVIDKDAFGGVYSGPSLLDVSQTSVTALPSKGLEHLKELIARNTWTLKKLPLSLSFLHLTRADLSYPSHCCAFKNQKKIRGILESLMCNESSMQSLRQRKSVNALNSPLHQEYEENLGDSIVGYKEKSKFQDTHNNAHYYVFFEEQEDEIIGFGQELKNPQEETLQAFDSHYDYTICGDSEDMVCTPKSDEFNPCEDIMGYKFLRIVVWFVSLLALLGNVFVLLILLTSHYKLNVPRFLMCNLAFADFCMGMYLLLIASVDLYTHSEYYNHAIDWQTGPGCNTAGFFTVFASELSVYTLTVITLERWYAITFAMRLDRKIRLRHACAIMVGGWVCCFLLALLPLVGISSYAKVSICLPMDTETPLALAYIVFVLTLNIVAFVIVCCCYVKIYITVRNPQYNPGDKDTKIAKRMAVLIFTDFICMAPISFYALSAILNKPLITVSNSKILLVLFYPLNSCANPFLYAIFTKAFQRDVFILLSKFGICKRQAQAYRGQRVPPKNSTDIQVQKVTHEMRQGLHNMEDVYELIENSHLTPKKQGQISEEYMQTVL
Chain of Luciferin 4-monooxygenase (Photinus pyralis) (P08659 whole entry, looked up): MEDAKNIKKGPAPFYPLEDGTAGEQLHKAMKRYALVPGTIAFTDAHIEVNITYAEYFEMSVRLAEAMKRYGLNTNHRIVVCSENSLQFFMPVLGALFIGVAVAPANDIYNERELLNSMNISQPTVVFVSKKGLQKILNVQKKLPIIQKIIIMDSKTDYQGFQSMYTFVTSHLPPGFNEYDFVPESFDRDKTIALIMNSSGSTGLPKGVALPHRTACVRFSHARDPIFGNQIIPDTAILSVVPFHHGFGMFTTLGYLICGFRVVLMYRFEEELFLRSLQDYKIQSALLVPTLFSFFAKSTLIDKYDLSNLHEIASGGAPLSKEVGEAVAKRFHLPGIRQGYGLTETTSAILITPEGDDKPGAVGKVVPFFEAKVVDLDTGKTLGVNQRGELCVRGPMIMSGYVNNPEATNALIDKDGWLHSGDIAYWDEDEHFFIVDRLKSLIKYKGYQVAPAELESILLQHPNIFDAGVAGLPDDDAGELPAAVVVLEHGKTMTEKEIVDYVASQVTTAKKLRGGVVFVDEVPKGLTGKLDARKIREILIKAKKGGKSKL
Chain of Nuclear receptor subfamily 1 group I member 3 (Homo sapiens) (Q14994 whole entry, looked up): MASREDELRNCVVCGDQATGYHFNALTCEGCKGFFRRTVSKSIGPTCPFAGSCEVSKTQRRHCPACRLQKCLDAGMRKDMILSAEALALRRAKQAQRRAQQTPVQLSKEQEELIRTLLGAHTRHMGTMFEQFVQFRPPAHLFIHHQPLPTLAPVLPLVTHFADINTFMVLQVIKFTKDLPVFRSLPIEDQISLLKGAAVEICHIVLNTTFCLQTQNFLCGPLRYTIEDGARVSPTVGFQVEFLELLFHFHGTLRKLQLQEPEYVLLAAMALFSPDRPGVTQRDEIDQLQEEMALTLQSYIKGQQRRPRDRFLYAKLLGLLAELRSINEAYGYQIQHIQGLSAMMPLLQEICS

As for `Nc1ccccc1C(=O)Oc1ccc2ccccc2c1`, the Potency result in experiment [1], in experiment [2], in [4], in experiment [6], in experiment [7] and in experiment [9] was “inactive” each time. The Potency is 0.193 µM (active) in experiment [3], 1.78 µM (active) in experiment [5] and 54.5 µM (active) in experiment [8].

For the molecule `Clc1ccc(-c2ccc(Cl)c(Cl)c2Cl)c(Cl)c1Cl`, the Potency entry in experiment [1], in [2], in [3], in experiment [4], in experiment [5] and in experiment [10] was “inactive” each time. For the same molecule, the Potency result in experiment [6], in experiment [7], in experiment [11], in [12], in experiment [13] and in experiment [9] was “inactive” each time.

As to `O=[N+]([O-])c1c2ccccc2cc2ccccc12`, the Potency entry in experiment [1], in experiment [2], in experiment [15], in experiment [17], in [18] and in experiment [7] was “inactive” each time. Moreover, the Potency entry in experiment [11], in experiment [12] and in experiment [9] was “inactive” throughout. Further, the Potency in experiment [3] was 19.1 µM (active); in [5], 31.3 µM (active); in experiment [8], 21.4 µM (active). Also, the molecule was classed as inactive in experiment [14], in experiment [16] and in experiment [19].

With `CCCCN(CCCC)C(=S)[S-].CCCCN(CCCC)C(=S)[S-].[Zn+2]`, the Potency in experiment [20] was 4.36 µM (active); in experiment [4], 15.3 µM (active); in experiment [10], 21.7 µM (active); in [6], 21.7 µM (active); in experiment [11], 13.7 µM (active). Also, the Potency entry in experiment [5] was “inactive”.

`O=C(O)COc1nc(Cl)c(Cl)cc1Cl`: the Potency result in experiment [1], in [2], in experiment [3], in experiment [18], in experiment [4] and in experiment [5] was “inactive” throughout. Besides, the Potency result in experiment [10], in experiment [6], in [7], in [8], in experiment [11] and in [9] was “inactive” throughout. In experiment [14], the molecule was classed as inactive.

In the case of `Nc1ccccc1C(=O)OC/C=C/c1ccccc1`, the Potency result in [1], in experiment [2], in [10], in experiment [6], in experiment [7] and in experiment [11] was “inactive” in each case. Also, the Potency result in experiment [9] was “inactive”. Further, the values for the Potency in [3], in experiment [5] and in experiment [8] were 1.22 µM (active), 31.8 µM (active) and 48.7 µM (active), respectively.

With `CC(=O)C(Cl)(Cl)Cl`, the Potency entry in experiment [1], in [3], in [8] and in experiment [9] was “inactive” in each case. Further, the Potency is 29.6 µM (active) in experiment [2]; 20.9 µM (active) in experiment [4]; 16.6 µM (active) in experiment [10]; 20.9 µM (active) in experiment [6]; 23.5 µM (active) in [7]; 23.5 µM (active) in experiment [11]. Moreover, the Potency in experiment [12] is 8.34 µM (active).

Turning to `COc1ccc(/C(=C/C(=O)N2CCOCC2)c2ccc(Cl)cc2)cc1OC`, the Potency result in [1], in experiment [2], in [3], in experiment [5], in experiment [10] and in experiment [6] was “inactive” throughout. For the same molecule, the Potency result in experiment [7], in [8], in experiment [12], in experiment [13] and in experiment [9] was “inactive” each time.

Take `BrC(Br)C(Br)(Br)Br`: the Potency result in [1], in [3], in experiment [10], in experiment [6], in experiment [8] and in experiment [11] was “inactive” each time. Further, the Potency in experiment [2] was 30.8 µM (active); in experiment [5], 22.6 µM (active).

Regarding `Oc1ccc(C(=C(Cl)Cl)c2ccc(O)cc2)cc1`, the Potency result in experiment [1], in experiment [2], in [3], in experiment [5], in experiment [10] and in experiment [6] was “inactive” throughout. Besides, the Potency entry in experiment [7] was “inactive”. For the same molecule, the Potency in [8] was 48.5 µM (active).

For the molecule `O=[N+]([O-])c1ccc2ccc3cccc4ccc1c2c34`, the Potency entry in [1], in [2], in experiment [3], in [5], in experiment [6] and in experiment [8] was “inactive” in each case. In addition, the Potency in experiment [7] was 4.85 µM (active).

Regarding `O=c1oc2ccccc2c(O)c1Cc1c(O)c2ccccc2oc1=O`, the Potency result in experiment [1], in experiment [2], in [3], in experiment [4], in experiment [10] and in experiment [6] was “inactive” throughout. Further, the Potency entry in experiment [7], in experiment [11] and in experiment [13] was “inactive” in each case.

For the molecule `O=C1c2ccccc2C(=O)C1C(=O)C(c1ccccc1)c1ccc(Cl)cc1` (stereo not given), the Potency entry in experiment [1], in [2], in [3], in [5], in experiment [6] and in experiment [7] was “inactive” each time. Besides, the Potency entry in [9] was “inactive”. Besides, the Potency in experiment [12] was 6.11 µM (active).

Consider `Nc1ccc(Cl)cc1C(=O)c1ccccc1`, for which the Potency result in experiment [20], in experiment [10], in experiment [11] and in experiment [9] was “inactive” throughout. The Potency in [13] was 54.5 µM (active).

Consider `O=C(O)c1cc[c]([Hg][Cl])cc1`, for which the Potency in experiment [20] is 43.6 µM (active); in experiment [4], 13.7 µM (active); in experiment [5], 5.03 µM (active); in experiment [6] it was 54.5 µM (active); in [11] it was 13.7 µM (active); in experiment [9] it was 15.4 µM (active). Besides, the Potency result in experiment [8] was “inactive”.

With `Nc1ccc(Sc2ccc(N)cc2)cc1`, the Potency entry in experiment [17] is “inactive”.
